Here are results for 40 sequences from the OligoGym collection.
Also: reference of the scale not given here.

One experiment addresses AKR1C4. Put plainly: pooled miR-30 sensor sort-seq; sequence = guide strand. The conditions noted are these: shRNA.
Consider AATCCATGACAACATATCGATA, for which the sensor-assay potency score (higher = more potent) is -1.75.

Sequence TAAGGATGACATTCTACCTGGT registered a sensor-assay potency score (higher = more potent) of 0.727.

For ATCATTTAGCTCTACACGCTGA, the sensor-assay potency score (higher = more potent) is -0.425.

TTTGTTTGTGTTTCTTTGCTAA: the sensor-assay potency score (higher = more potent) is 0.179.

TTCAGTGAGCTTTCCAAGGCTG came in with a sensor-assay potency score (higher = more potent) of 0.323.

TTTGGTGACCTCTACAGCTCTG showed a sensor-assay potency score (higher = more potent) of 0.239.

For the sequence ATATCCTCTGATGTCAACTGGA, the sensor-assay potency score (higher = more potent) is -0.353.

As for TTATTGTATAAATAAGCAGAAT, the sensor-assay potency score (higher = more potent) is -1.48.

For TTGTGTTTCTTTGCTAAGGCAC, the sensor-assay potency score (higher = more potent) is -0.225.

For the sequence TATCCTCTGATGTCAACTGGAA, the sensor-assay potency score (higher = more potent) was -0.803.

Take AAAACCTGGATGTTCTCTCTGA: the sensor-assay potency score (higher = more potent) was determined as 0.359.

TTGTTTGTGTTTCTTTGCTAAG displayed a sensor-assay potency score (higher = more potent) of -1.47.

In turn, TTCATCTTTTGGTAGTGGCGTC yielded a sensor-assay potency score (higher = more potent) of -0.396.

On to TACTTTTCCATTTTCATCTTTT, for which the sensor-assay potency score (higher = more potent) was -0.351.

In turn, TAGAACTTTCATATCCTCTGAT had a sensor-assay potency score (higher = more potent) of 0.539.

TTGGTAGTGGCGTCTCACCTGG came in with a sensor-assay potency score (higher = more potent) of -0.771.

Consider TTGGTGACCTCTACAGCTCTGT, for which the sensor-assay potency score (higher = more potent) came to 0.122.

With TAGACCATCTAGAACTTTCATA, the sensor-assay potency score (higher = more potent) was -0.398.

Sequence TTTCATATCCTCTGATGTCAAC showed a sensor-assay potency score (higher = more potent) of -1.3.

Turning to AACATATCGATAATTTCTGTTT, the sensor-assay potency score (higher = more potent) was -1.09.

TTCTGTTTAGACCATCTAGAAC came in with a sensor-assay potency score (higher = more potent) of -1.64.

TGGATAATCAGGATGGTCCATA: the sensor-assay potency score (higher = more potent) was -1.08.

The target of the next experiment is AKT3. The description is as above. The conditions noted are these: shRNA.
TTATCTTCTAACACCTCTGGTG had a sensor-assay potency score (higher = more potent) of -0.243.

Sequence TTTATCATATACATCTTGCCAG returned a sensor-assay potency score (higher = more potent) of 0.12.

TATAACAGTAGTCCACTGGAGA: the sensor-assay potency score (higher = more potent) was -0.667.

For the sequence TTGTAGAAAGGTAACCTCCCAC, the sensor-assay potency score (higher = more potent) was -0.166.

Sequence TTTAAAAGGAGGTACAAGCTTT had a sensor-assay potency score (higher = more potent) of -0.528.

In the case of TTATCATATACATCTTGCCAGT, the sensor-assay potency score (higher = more potent) was -1.09.

For TATTGTAATAGTCTGAGCTGTA, the sensor-assay potency score (higher = more potent) turned out to be 0.29.

TTGTCTTTCTTTTATGATGGGT had a sensor-assay potency score (higher = more potent) of -0.0312.

Consider TTATTGTAATAGTCTGAGCTGT, for which the sensor-assay potency score (higher = more potent) was -0.326.

TATCTTCTAACACCTCTGGTGC gave a sensor-assay potency score (higher = more potent) of -0.701.

TAGTCTGAGCTGTAAATTCTTC returned a sensor-assay potency score (higher = more potent) of -1.06.

The sequence TAGTCCACTGGAGACATCTGAT registered a sensor-assay potency score (higher = more potent) of -0.68.

The target in another experiment is ALAD. Described as above. The settings on record: shRNA.
On to TTTGGTTTTCACTTGTCTGAGG, for which the sensor-assay potency score (higher = more potent) was -0.0275.

As to TACCACCTGACATCCTGCCTTG, the sensor-assay potency score (higher = more potent) was -0.254.

TATGTCATCAGGAACATCCGTG: the sensor-assay potency score (higher = more potent) was 0.268.

TAGGCTGTATGTCATCAGGAAC showed a sensor-assay potency score (higher = more potent) of -1.11.

Consider TTTAAAGTTCTAGTTCTTGGGC, for which the sensor-assay potency score (higher = more potent) is -0.0518.

TAGGTGATGATGATGTCAGCAC showed a sensor-assay potency score (higher = more potent) of 0.277.
